Experimental data reported in PubChem BioAssay (Tox21).
Results filed as inconclusive are left out. Calls of active or inactive are those of the source. Unless noted, calls come from the whole dose curve; as a rule, active = well fitted curve in the direction sought with a large enough effect in the repeat runs; inconclusive = weak or mixed curves; inactive = no such curve, though single readings can be large; an effect the other way counts as inactive or inconclusive.

How the values were obtained:
[1] = qHTS assay to identify small molecule agonists of the vitamin D receptor (VDR) signaling pathway - cell viability counter screen (AID 743224); note: nearly all actives have a fitted effect of over 50% in size; note: potency is the fitted concentration of half-maximal effect; for activity change, negative = cytotoxicity: series mostly up to about 63 µM; % is set by controls: 0 for no effect and ±100 for the full control effect
Procedure, shortened: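 VDR-bla cells, 4 h after plating, exposed to compounds for 16 h at 37C; viability then read in the same wells as CellTiter-Glo luminescence after 30 min at room temperature, following the bla FRET read.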

[2] = qHTS assay to identify small molecule antagonists of the vitamin D receptor (VDR) signaling pathway - cell viability counter screen (AID 743225); note: nearly all actives have a fitted effect of over 50% in size; note: potency is the fitted concentration of half-maximal effect; for viability change, negative = cytotoxic: % is set by controls: 0 for no effect and ±100 for the full control effect
Procedure, shortened: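 VDR-UAS-bla HEK 293T cells were plated and incubated 4 h at 37C, then dosed with compound plus 3 nM (final) 1-alpha,25-dihydroxyvitamin D3 for 16 h. After the 2 h beta-lactamase read, viability in the same wells was read as CellTiter-Glo luminescence after 30 min at room temperature.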

[3] = qHTS assay to identify small molecule agonists of the NFkB signaling pathway (AID 1159509; active = well fitted curve in the direction sought with a large enough effect in the signal ratio in the repeat runs, not every such curve was filed as active; the % refers to the signal ratio; note: series mostly up to about 61 µM; % is set by controls: 0 for no effect and ±100 for the full control effect)
Procedure, shortened: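 NFkB-bla ME-180 cells carry a beta-lactamase reporter under an NF-kB response element. They were plated overnight, then exposed to compounds for 5 h at 37 C. Read-out is LiveBLAzer FRET after 1.5 hr at room temperature (405 nm excitation; 460/530 nm emission).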

[4] = qHTS assay to identify small molecule agonists of the NFkB signaling pathway - cell viability counter screen (AID 1159515; calls by dose curve; note: series mostly up to about 61 µM; % is set by controls: 0 for no effect and ±100 for the full control effect; nearly all actives have a fitted effect of over 55% in size)
Procedure, shortened: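 NFkB-bla ME-180 cells, 2,000/well, plated overnight at 37 C; compound added for 5 hr at 37 C. Viability read in the same wells as the bla reporter, by CellTiter-Glo luminescence after 30 min at room temperature.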

[5] = qHTS assay to identify small molecule agonists of the endoplasmic reticulum stress response signaling pathway (AID 1159516; active = well fitted activation curve with a large enough effect in the signal ratio in the repeat runs, not every such curve was filed as active; the % refers to the signal ratio; note: % is set by controls: 0 for no effect and ±100 for the full control effect)
Procedure, shortened: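 CellSensor ESRE-bla HeLa cells, 1,500 per well, plated overnight, then exposed to compounds for 5 hr at 37 C. Beta-lactamase reporter read with LiveBLAzer B/G FRET substrate after 2 hr at room temperature, 405 nm excitation, 460 and 530 nm emission.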

[6] = qHTS assay to identify small molecule agonists of the endoplasmic reticulum stress response signaling pathway - cell viability counter screen (AID 1159517; calls by dose curve;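 note: HeLa cells carrying an ER stress response element beta-lactamase reporter; series mostly up to about 61 µM; % is set by controls: 0 for no effect and ±100 for the full control effect; nearly all actives have a fitted effect of over 50% in size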)
Procedure, shortened: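 HeLa cells carrying an ESRE-driven beta-lactamase reporter receive compound for 5 hr at 37 C. Cell viability is then gauged with CellTiter-Glo by luminescence, 30 min at room temperature.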

[7] = qHTS assay to identify small molecule antagonists of the retinoid-related orphan receptor gamma (ROR-gamma) signaling pathway - cell viability counter screen (AID 1159520); note: % is set by controls: 0 for no effect and ±100 for the full control effect; nearly all actives have a fitted effect of over 50% in size
Procedure, shortened: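 Cytotoxicity was read from cellular ATP (CellTiter-Glo luminescence) after 16 hr at 37 C with 1 uM doxycycline induction. The inducer was added 2 hr after compound transfer to Tet-on ROR gamma CHO cells.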

[8] = biological target: Nuclear receptor ROR-gamma (Homo sapiens) (UniProt P51449); test: qHTS assay to identify small molecule antagonists of the retinoid-related orphan receptor gamma (ROR-gamma) signaling pathway (AID 1159521)
Procedure, shortened: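 Tet-on ROR-gamma CHO cells with ROR response element-luciferase reporter; compounds added 2 hr before 1 uM doxycycline induction, then 16 hr at 37 C. Antagonism scored as decreased ONE-Glo luminescence.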

[9] = qHTS assay to identify small molecule agonists of the AP-1 signaling pathway - cell viability counter screen (AID 1159525; calls by dose curve; note: nearly all actives have a fitted effect of over 55% in size)
Procedure, shortened: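 Luminescent ATP readout (Cell Titer Glo, 30 min RT), normalised to DMSO and tetra n-octyl ammonium bromide controls. Cells were ME-180 AP-1-bla in 0.5% dialyzed FBS Opti-MEM, with a 5 h, 37 °C compound exposure.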

Cc1ccc(C=O)s1
inactive: Potency [1] | Potency [2] | outcome [3] | outcome [4] | outcome [5] | outcome [6] | Potency [7] | Potency [8] | outcome [9]

COc1ccc2nc(NC(=O)Nc3ccccc3)sc2c1
inactive: Potency [1] | Potency [2] | outcome [3] | outcome [4] | outcome [5] | outcome [6] | Potency [7] | Potency [8] | outcome [9]

Cc1ccc(C(C)C)cc1O
inactive: Potency [1] | Potency [2] | outcome [3] | outcome [4] | outcome [5] | outcome [6] | Potency [7] | Potency [8] | outcome [9]

C[C@]12CCC(=O)C=C1CC[C@@H]1[C@@H]2CC[C@@]2(C)[C@H]1CC[C@]2(O)C(=O)CO
inactive: Potency [1] | Potency [2] | outcome [3] | outcome [4] | outcome [5] | outcome [6] | Potency [7] | Potency [8] | outcome [9]

NC(Cc1ccc(F)cc1)C(=O)O (configuration not stated)
inactive: activity change, negative = cytotoxicity [1] 0.52% [at 5.95 µM] | viability change, negative = cytotoxic [2] 2.79% [at 6.95 µM] | activation [3] -1.04% [at 6.95 µM] | activity, negative = cytotoxic [4] -7.23% [at 6.95 µM] | activation [5] -3.08% [at 6.95 µM] | activity change, negative = cytotoxicity [6] 0.188% [at 6.95 µM] | activity, negative = cytotoxicity [7] 9.21% [at 8.39 µM] | activity change, negative = inhibition [8] -13.5% [at 8.39 µM] | viability change, negative = cytotoxic [9] -5.13% [at 6.97 µM]

C=CC(C)(O)CC/C=C(\C)CCC=C(C)C (configuration not stated)
inactive: Potency [1] | outcome [3] | outcome [4] | outcome [5] | outcome [6] | Potency [7] | Potency [8] | outcome [9]

O=c1[nH]cnc2c1ncn2[C@@H]1O[C@H](CO)[C@@H](O)[C@H]1O
inactive: Potency [1] | Potency [2] | outcome [3] | outcome [4] | outcome [5] | outcome [6] | Potency [7] | Potency [8] | outcome [9]

CCNCCO
inactive: Potency [1] | Potency [2] | outcome [3] | outcome [4] | outcome [5] | outcome [6] | Potency [7] | Potency [8] | outcome [9]

CCCCCCCCCCCCOCCOS(=O)(=O)O
inactive: outcome [3] | outcome [4] | outcome [5] | outcome [6] | Potency [7] | Potency [8]

O=C(CC(=O)C(F)(F)F)c1ccccc1
inactive: Potency [1] | Potency [2] | outcome [3] | outcome [4] | outcome [5] | outcome [6] | Potency [7] | Potency [8] | outcome [9]

CC1=C(CC(=O)O)c2cc(F)ccc2/C1=C\c1ccc(S(C)(=O)=O)cc1
inactive: Potency [1] | Potency [2] | outcome [3] | outcome [4] | outcome [5] | outcome [6] | Potency [7] | Potency [8] | outcome [9]

CCCCCCCCCCCCCCCCOP(=O)([O-])OCC[N+](C)(C)C
inactive: Potency [1] | outcome [3] | outcome [4] | outcome [5] | outcome [6] | Potency [7] | Potency [8] | outcome [9]

O=C1CCCCCCCCCCC(=O)OCCO1
inactive: Potency [1] | Potency [2] | outcome [3] | outcome [4] | outcome [5] | outcome [6] | Potency [7] | Potency [8] | outcome [9]

CC1CN(c2ccccc2)NC1=O (configuration not stated)
inactive: outcome [3] | outcome [4] | outcome [5] | outcome [6] | Potency [7] | Potency [8] | outcome [9]

CCN(CCCc1ccccc1)CCCc1ccccc1
inactive: Potency [1] | Potency [2] | outcome [3] | outcome [4] | outcome [5] | outcome [6] | Potency [7] | Potency [8] | outcome [9]

Cc1cc2nc(N)sc2cc1C
inactive: Potency [1] | Potency [2] | outcome [3] | outcome [4] | outcome [5] | outcome [6] | Potency [7] | Potency [8] | outcome [9]

CC(C)C[C@H](NC(=O)OCC1c2ccccc2-c2ccccc21)C(=O)O
inactive: Potency [1] | Potency [2] | outcome [3] | outcome [4] | outcome [5] | outcome [6] | Potency [7] | Potency [8] | outcome [9]

CCCCOc1cc(C(=O)NCCN(CC)CC)c2ccccc2n1
inactive: Potency [1] | Potency [2] | outcome [3] | outcome [4] | outcome [5] | outcome [6] | Potency [7] | Potency [8] | outcome [9]

CN1CCN(C2=Nc3ccccc3Oc3ccc(Cl)cc32)CC1
inactive: Potency [1] | Potency [2] | outcome [3] | outcome [4] | outcome [5] | outcome [6] | Potency [7] | Potency [8] | outcome [9]

Cc1nc(N)nc(N)c1-c1ccc(Cl)c(Cl)c1
active: Potency [1] 3.35 µM | Potency [2] 3.79 µM
inactive: outcome [3] | outcome [4] | outcome [5] | outcome [6] | Potency [7] | Potency [8] | outcome [9]

CCc1cc2cc(OC)c(OC)cc2c(Cc2ccccc2)n1
inactive: Potency [1] | Potency [2] | outcome [3] | outcome [4] | outcome [5] | outcome [6] | Potency [7] | Potency [8] | outcome [9]

O=C1CCN(c2ccccc2)N1
inactive: outcome [3] | outcome [4] | outcome [5] | outcome [6] | Potency [7] | Potency [8] | outcome [9]

CC(C)(C)c1ccc(OC(=O)c2ccccc2O)cc1
inactive: outcome [3] | outcome [4] | outcome [5] | outcome [6] | Potency [7] | Potency [8] | outcome [9]

Cc1cccc(C)c1NC(=O)CN1CCCCCC1
inactive: Potency [1] | Potency [2] | outcome [3] | outcome [4] | outcome [5] | outcome [6] | Potency [7] | Potency [8] | outcome [9]

CCCc1c2oc(C(=O)O)cc(=O)c2cc2c(=O)cc(C(=O)O)n(CC)c12
inactive: Potency [1] | Potency [2] | outcome [3] | outcome [4] | outcome [5] | outcome [6] | Potency [7] | Potency [8] | outcome [9]

CN(C)CC[C@@H](c1ccc(Cl)cc1)c1ccccn1
inactive: Potency [1] | Potency [2] | outcome [3] | outcome [4] | outcome [5] | outcome [6] | Potency [7] | Potency [8] | outcome [9]

C[C@]12C(=O)OC(=O)[C@H]1[C@H]1C=C[C@@H]2C1
inactive: Potency [1] | Potency [2] | outcome [3] | outcome [4] | outcome [5] | outcome [6] | Potency [7] | Potency [8] | outcome [9]
